Compounds with a hit are over-represented: about 3.6% of the library has one in this group of screens.
CRE Fsk mod = CRE-bla signaling modulation under forskolin stimulation; CHO CRE-bla reporter (cAMP response element driving beta-lactamase), forskolin EC10, beta-lactamase ratio; Potency, µM (doses to about 38.2 µM), without a hit: top-dose activity change, negative = inhibition, actives largely listed as activators; 71,000 compounds, 2.5% hits; active = well fitted activation curve with a large enough effect in the signal ratio, with a control signal flat, not every such curve was filed as active; inconclusive = small, poorly fitted or top-dose-only effect, or effect the other way, or a change in a side signal; the % refers to the signal ratio; also: % of control where 0% means no effect
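The 460nm/530nm emission ratio after CCF4 loading defined %Activity, from which AC50 values were obtained. CRE-bla CHO cells received compound dilution series together with an EC10 level of NKH 477 for 3 hours at 37 degrees Celsius.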
IkB signaling = inhibitors of IkB signaling in ABC-DLBCL cells. ABC-DLBCL IkBa-CBG/CBR dual luciferase ratio, 4 h; response scale: scaled: untreated 0%, proteasome inhibitor 100%. Potency, µM (top dose mostly 57.1 µM), for inactives: at the top dose IkBa stabilization activation. 110,000 compounds, 0.04% hits; active = well fitted curve in the direction sought with a large enough effect in the signal ratio, not every such curve was filed as active; inconclusive = small, poorly fitted or top-dose-only effect, or a change in a side signal; the % refers to the signal ratio;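 also: the direction sought is a rising ratio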
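Curves were fitted separately to fusion (green), unfused (red) and ratio luminescence, then classed by r2, magnitude and activity. Cells: OCI-Ly3, 4 h compound plus doxycycline at 37C; 10 uM MG-132 defined full response.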
TSHR ag = activates the human thyroid stimulating hormone receptor | Potency, µM (top dose mostly 57.1 µM), inactives show top-dose activation, usual class: activators | 73,000 compounds, 0.48% hits | HEK293-CNG-TSHR cells (CNG channel as cAMP sensor), membrane potential dye, cAMP | AID 926 | P16473; active = well fitted activation curve with a large enough effect in the main read-out, with a control signal flat, not every such curve was filed as active; inconclusive = small, poorly fitted or top-dose-only effect, or a change in a side signal; inactive = no such curve, though single readings can be large or run the other way; % of control where 0% means no effect;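 also: the control signal comes from parental cells without the receptor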
Target sequence (P16473 whole entry, looked up): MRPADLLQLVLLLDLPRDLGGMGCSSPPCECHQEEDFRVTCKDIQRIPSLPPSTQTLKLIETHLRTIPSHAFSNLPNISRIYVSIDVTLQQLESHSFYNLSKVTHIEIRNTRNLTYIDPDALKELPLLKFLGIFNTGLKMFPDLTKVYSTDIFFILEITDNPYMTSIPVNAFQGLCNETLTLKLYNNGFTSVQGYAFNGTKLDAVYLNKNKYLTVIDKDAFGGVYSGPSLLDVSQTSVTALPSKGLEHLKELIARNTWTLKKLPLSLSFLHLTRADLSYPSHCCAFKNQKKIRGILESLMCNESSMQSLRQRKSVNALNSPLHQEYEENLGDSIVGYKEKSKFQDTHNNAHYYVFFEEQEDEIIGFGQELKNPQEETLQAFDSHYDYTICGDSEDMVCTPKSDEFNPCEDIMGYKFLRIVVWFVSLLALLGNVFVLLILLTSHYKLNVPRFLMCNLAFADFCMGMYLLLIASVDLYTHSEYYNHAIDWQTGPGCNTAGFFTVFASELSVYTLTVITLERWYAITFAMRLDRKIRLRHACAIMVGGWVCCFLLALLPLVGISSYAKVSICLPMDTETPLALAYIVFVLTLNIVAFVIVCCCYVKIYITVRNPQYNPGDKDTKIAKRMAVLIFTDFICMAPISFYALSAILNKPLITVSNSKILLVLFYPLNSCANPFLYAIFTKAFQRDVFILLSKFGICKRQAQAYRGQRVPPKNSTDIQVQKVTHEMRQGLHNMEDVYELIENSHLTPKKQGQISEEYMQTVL
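HEK 293 cells stably expressing TSHR and a cAMP-gated CNG channel; parental CNG-only cells as counterscreen. Cells preloaded 60 min with membrane potential dye plus 100 uM RO 20-1724, then compound 30 min; fluorescence read at 590 nm.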
HEK293 cAMP cs = counter-screen for TSHR agonists: cAMP increase in parental HEK293 | parental HEK293 CNG cAMP sensor, membrane potential fluorescence | Potency, µM (titrated, usually from 57.1 µM), inactives show at the highest dose activation, actives largely listed as activators | 73,000 compounds, 2.5% hits | AID 938; also: % of control where 0% means no effect; nearly all actives have a fitted effect of over 55% in size
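Counterscreen for endogenous-receptor signalling: CNG-channel HEK 293 cells report cAMP rise by membrane depolarization. After 60 min dye equilibration with 100 uM RO 20-1724, compounds incubated 30 min before bottom-read fluorescence at 590 nm.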
ERK AVP block = vasopressin-driven ERK pathway inhibition; HEK293-V1b, vasopressin-stimulated pERK AlphaScreen; Potency, µM (series often up to 57.5 µM), inactives show at the highest dose activity, negative = inhibition, actives largely listed as inhibitors; 72,000 compounds, 0.99% hits; also: % is scaled to controls: 0 for no effect and ±100 for the full control effect; nearly all actives have a fitted effect of over 55% in size
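HEK293 cells stably expressing V1b receptor, preincubated 30 min at 37 °C with compound, then stimulated 5 min with 25 nM vasopressin. Phospho-ERK by AlphaScreen SureFire after 5 h RT; normalized to DMSO and vasopressin; AC50 by Hill fit.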
* marks the source's active call; other numbers are inactive results; ? = inconclusive; / = no result shown; [ ] = remark or other dose. Unless noted, calls follow the shape of the dose curve; as a rule, active = well fitted curve in the direction sought with a large enough effect; inconclusive = small, poorly fitted or top-dose-only effect, or another doubt; inactive = no such curve, though single readings can be large; an effect the other way counts as inactive or inconclusive. Potency is read from the fitted curve at half-maximal effect.

SMILES	CRE Fsk mod	IkB signaling	TSHR ag	HEK293 cAMP cs	ERK AVP block
CCOC(=O)c1[nH]c2ccccc2c1NC(=O)c1ccc(C)c(C)c1	/	2.5%	/	/	/
CCCCNc1nc(C)nc2c1nc(-c1ccccc1)n2CCN(C)C	?	/	?	25.1µM*	-5.4%
CCCn1c(-c2ccc(F)cc2)nc2c(NCC(C)(C)CN(C)C)nc(C)nc21	10.5%	/	?	25.1µM*	-9.4%
CCCn1c(-c2ccc(F)cc2)nc2c(NCCCCN(CC)CC)nc(C)nc21	22.1%	/	?	?	-19.1%
CSc1c(C#N)c(N)c(C#N)c2c1COC(C)(C)C2	3.98µM*	0.7%	13.8%	21.5%	-26.5%
Cc1nc2oc3c(NCc4ccccn4)ncnc3c2c2c1COC(C)(C)C2	?	-3.9%	-4.2%	6.5%	25.1µM*
O=C(Nc1ccccc1)N1CC[C@@]2(CCCN(C(=O)c3ccco3)C2)C1	-5.9%	1.8%[11.4 µM]	7.5%	9.9%	-9.1%
CCOC(=O)c1cnc(-n2nc(C)cc2C)nc1NCc1ccccc1	-5.6%	?	?	20µM*	?
Cc1ccc(-c2nnn(CC(=O)N(Cc3cccs3)C(C(=O)NC(C)(C)C)c3ccc(C)o3)n2)o1 (stereo unspecified)	?	0.6%	?	25.1µM*	8.5%
Cc1cc(=O)n2nc(N3CCCC(C(=O)NCCCN4CCc5ccccc5C4)C3)sc2n1 (stereo unspecified)	-17.4%	-1.2%	-6.1%[11.4 µM]	-0.6%	17.8%
CC1CC(C)(C)NC(=S)S1 (stereo unspecified)	?	1.3%	3.0%	5.2%	-18.7%
CCOC(=O)COc1ccc(N)cc1CC(NC(C)=O)(C(=O)OCC)C(=O)OCC	-3.5%	2.0%	-1.0%	1.2%	?
Cc1noc(C)c1-c1nc(N(C)Cc2ccco2)c2ccccc2n1	19.4%	1.7%[11.4 µM]	0.4%	-19.2%	-2.2%
O=C(CC1NC(=O)NC1=O)Nc1cccc2ccccc12 (stereo unspecified)	?	-3.3%	11.7%	1.4%	-14.0%
COC(=O)c1[nH]c2cc(OC)c(OC)cc2c1NC(=O)c1cccc(OC)c1	10µM*	2.1%	?	-32.2%	-13.6%
N#C/C(=C/c1ccc(N2CCCCCC2)o1)c1ccc(F)cc1	?	?	-10.3%	-3.7%	25.1µM*
CC(C)c1cc(C(F)(F)F)nc(NNc2nc(C(C)C)cc(C(F)(F)F)n2)n1	11.2%[7.6 µM]	2.7%[11.4 µM]	?	5.01µM*	-1.0%[11.5 µM]
Cc1cccc(N2CCN(C(=O)c3cc4c(C)nc5ccccc5c4o3)CC2)c1C	?	?	?	?	-13.6%
CCc1c(C)nc(SCCOc2ccc(OC(C)C)cc2)[nH]c1=O	6.7%	0.1%	/	8.4%	-11.1%
COc1cc(NC(=O)CSc2nc(-c3cccs3)cc(C(F)(F)F)n2)cc(OC)c1OC	/	5.5%	/	/	/
O=C(COC(=O)c1ccc(S(=O)(=O)N2CCOCC2)cc1)Nc1nc(-c2ccccc2)cs1	-1.9%	-1.0%	1.6%	5.4%	-18.7%
COc1ccc(NC(=O)Cn2c(=O)n(-c3cc(C)cc(C)c3)c(=O)c3oc4ccccc4c32)cc1OC	/	2.8%	/	/	/
CC(=O)N1c2c(cc(Br)cc2S(=O)(=O)N2CCN(C(=O)c3ccco3)CC2)CC1C (stereo unspecified)	2.2%	2.3%	4.2%[11.4 µM]	-3.2%	-17.2%
CC1CCCCN1C(=O)Cn1c(=O)n(C2CCCCC2)c(=O)c2ccccc21 (stereo unspecified)	?	1.6%	15.8µM*	25.9%	-10.4%
COc1ccc(-c2csc(Cc3nnc(N4CCOCC4)n3-c3ccccc3)n2)cc1	?	0.4%	8.8%	29.3%	-20.7%
SMILES	CRE Fsk mod	IkB signaling	TSHR ag	HEK293 cAMP cs	ERK AVP block
O=C(CSc1nnc(-c2ccccc2)o1)N1CCc2ccccc2C1	-6.4%	2.0%	/	22.4%	-3.2%
CCN1C(=O)c2cccc3c(S(=O)(=O)Nc4nc(C)cs4)ccc1c23	15.8µM*	?	16.8%	5.2%	?
Cn1c(=O)c(C(=O)c2ccccc2)nc2ccccc21	3.3%	0.6%	6.8%	5.9%	-23.4%
COc1cccc(NC(=O)CCSc2nnc3scc(-c4ccccc4)n23)c1	0.398µM*	?	21.1%	20.4%	16.9%
CC1CC(c2ccccc2)n2nc(NC(=O)c3ccco3)nc2N1 (stereo unspecified)	2.8%	-0.4%	0.8%	3.1%	-1.3%
COC(=O)c1c(-c2cccs2)csc1NC(=O)CN1CCOCC1	3.16µM*	3.6%	?	?	?
Clc1ccc(Cn2ncc3c(N4CCCC4)ncnc32)cc1	10µM*	-0.9%	4.9%	-0.2%	-12.8%
Cc1nn(-c2ccccc2C(=O)O)c(=O)c2ccccc12	?	-1.9%	10µM*	-3.2%	-14.1%
COc1cccc(-c2cncnc2NCc2ccc(OC)cc2OC)c1	?	-0.3%[11.4 µM]	?	15.8µM*	6.2%
C[C@@H](C(=O)NCc1ccccc1)[C@H]1C[C@]1(C)[C@H](NC(=O)OCc1ccccc1)c1ccccc1	?	/	?	15.8µM*	9.1%
Cc1cc(C)c2c(=O)[nH]c(SCC(=O)N3CCCCC3)nc2n1	2.51µM*	2.1%	13.0%[11.4 µM]	9.9%[11.4 µM]	24.6%
Cn1c(=N)c(S(=O)(=O)c2ccc(F)cc2)cc2c(=O)n3ccccc3nc21	1.58µM*	2.3%	-13.7%	-15.3%	-11.8%
C[C@]1(C(=O)NCc2cc(F)cc(C(F)(F)F)c2)C=C[C@@H](Cc2ccccc2)N1C(=O)c1ccccc1	-16.6%	/	?	15.8µM*	30.8%
COc1ccc(-c2oc(/N=C/N3CCOCC3)c(C#N)c2-c2ccc(OC)cc2)cc1	11.1%	-0.9%	-13.6%	-11.7%	?
CC(=O)c1ccc(N2CCN(c3ccc4cc(S(=O)(=O)N5CCCCC5)ccc4n3)CC2)cc1	/	-2.0%	/	/	/
COc1cc(C(=O)OCc2cc3ccccc3[nH]c2=O)cc(OC)c1OC	3.16µM*	-0.5%	11.6%	9.0%	8.5%
CC[C@@]1(O)C(=O)COc2c1cc1n(c2=O)Cc2c-1nc1cccc(C(C)C)c1c2[Si](C)(C)C	12.6µM*	/	/	29.6%	-0.7%
COc1ccc(OCC(=O)N2CCN(C(=O)c3ccc(OC)c(OC)c3)CC2)cc1	/	-1.4%	/	/	/
O=C(N[C@@H](c1ccccc1)[C@@H]1C[C@H]1C(=O)NCc1ccccc1)OCc1ccccc1	-8.8%	/	?	12.6µM*	14.5%
COc1cccc2c1Oc1ncccc1N(c1ccc(C(=O)NCc3ccccc3Cl)s1)C2	/	-2.3%	/	/	/
CCOC(=O)c1[nH]c2ccccc2c1NC(=O)c1nonc1C	/	/	-3.7%	-7.4%	/
CCC1CCCCN1C(=O)CSc1nc2c([nH]c3ccccc32)c(=O)n1C (stereo unspecified)	-2.2%	-0.6%	?	31.6µM*	-7.6%
CN(C)c1ccc(-c2ccc3ncnc(N(C)C)c3c2)cc1	10µM*	?	-0.9%	-17.2%	?
O=C(/C=C/c1ccc(O)cc1)c1c(O)cc(O)cc1O	/	/	/	/	-12.0%
N#CCCn1c2ccccc2c2nc3ccccc3nc21	3.16µM*	-0.7%	7.0%	23.1%	?
CCCc1cc(C(=O)Nc2sc(C)c(C)c2C(=O)OCC)no1	2µM*	-2.1%	-5.7%	4.4%	12.6%
COc1ccc(OCC2CN3C(CCC(C)C3c3ccc(Br)cc3)C(=O)O2)cc1 (stereo unspecified)	/	/	?	?	32.9%[11.5 µM]

Screening data from PubChem BioAssay.
